Results published in PubChem BioAssay (EPA / NIEHS).
Several values for one entry are separate records, joined by “and”; a condition that tells them apart may be missing. Identical values can stand only once. Results filed as inconclusive are left out. Activity calls are given as the source filed them. Rule for the calls, unless noted: active = hit-call score of the fitted dose curve at least 0.9, where 1 is the maximum; inactive = score below 0.9.

How the values were obtained:
[1] = ACEA_ER_80hr: ACEA Biosciences xCELLigence Real-Time Cell Analysis on Estrogen Receptor Agonism for Proliferation (AID 2282667; active = hit-call score of the fitted dose curve at least 0.9, where 1 is the maximum); conditions: T47D proliferation, impedance (xCELLigence), 80 h
Outline: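 T47D human breast cells were seeded on electrode plates, monitored overnight, then exposed continuously to compounds in eight-point 1:4 dilutions from 100 uM (max 0.5% DMSO). Impedance-based growth was read at 80 h, fitted upward relative to DMSO.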

[2] = APR_HepG2_CellLoss_1hr: Apredica 1-hour HepG2 Assay for Cell Loss (AID 2282668); conditions: high-content imaging;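 note: curves fitted both ways against DMSO so gain or loss of cells counts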
Outline: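 HepG2 cells were treated for 1 h with compound at 0.39–200 uM, in duplicate, in 0.5% DMSO. After formaldehyde fixation, Hoechst 33342-stained nuclei were imaged on an ArrayScan to count cells. Data were fitted bidirectionally versus DMSO.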

[3] = APR_HepG2_MicrotubuleCSK_1hr: Apredica 1-hour HepG2 Assay for Microtubule CSK Stabilty (AID 2282669); conditions: HepG2 microtubule cytoskeleton imaging, actives raise or lower the signal
Outline: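 HepG2 cells exposed 1 h to 0.39–200 uM compound (0.5% DMSO, duplicates), then formaldehyde-fixed, permeabilized and immunostained for alpha-tubulin with Hoechst nuclei. Imaged by ArrayScan high-content analysis; bidirectional fit versus DMSO.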

[4] = APR_HepG2_NuclearSize_1hr: Apredica 1-hour HepG2 Assay for Nuclear Size (AID 2282670); conditions: high-content imaging, actives raise or lower the signal
Outline: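 HepG2 cells dosed 1 hr with 0.39–200 uM compound (0.5% DMSO), formaldehyde-fixed, Hoechst 33342-stained and imaged at 20x; nuclear diameter from nuclear stain, fitted bidirectionally against DMSO.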

[5] = APR_HepG2_P-H2AX_1hr: Apredica 1-hour HepG2 Assay for H2AX Phosphorylation (AID 2282673); conditions: high-content imaging, actives raise or lower the signal
Outline: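 HepG2 dosed 1 hr at 0.39-200 uM (0.5% DMSO final), duplicate. Fixed in 3.7% formaldehyde, Triton permeabilized, immunostained for phospho-histone H2A.x (1:200) with Hoechst 33342; ArrayScan 20x imaging, bidirectional fit vs DMSO.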

[6] = APR_HepG2_MitoMass_1hr: Apredica 1-hour HepG2 Assay for Mitochondrial Mass (AID 2282674); conditions: high-content imaging, actives raise or lower the signal
Outline: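 HepG2 cells dosed 1 hr with 0.39-200 uM compound (0.5% DMSO), duplicate wells. Mitochondria stained with 250 nM MitoTracker Red CMXRos for 30 min before formaldehyde fixation, imaged at 20x by ArrayScan; bidirectional fit versus DMSO.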

[7] = APR_HepG2_MitoMembPot_1hr: Apredica 1-hour HepG2 Assay for Mitochondrial Membrane Potential (AID 2282675); conditions: imaging, actives raise or lower the signal
Outline: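 HepG2 cells dosed 1 hour with 0.39–200 uM compound in duplicate, 0.5% DMSO final. MitoTracker Red CMXRos (250 nM, 30 min) loaded before formaldehyde fixation; fluorescence quantified by high-content imaging, bidirectional fitting versus DMSO.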

[8] = APR_HepG2_MitoticArrest_1hr: Apredica 1-hour HepG2 Assay for Mitotic Arrest (AID 2282672); conditions: high-content imaging, actives raise or lower the signal
Outline: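 HepG2 cells exposed 1 hr to compounds at 0.39–200 uM (0.5% v/v DMSO final), then fixed in 3.7% formaldehyde and immunostained for phospho-histone H3 with Hoechst 33342. Mitotic arrest scored by automated fluorescence imaging, fitted bidirectionally versus DMSO.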

Measured: AC50

CCCC1COC(Cn2cncn2)(c2ccc(Cl)cc2Cl)O1 (centres undefined)
inactive: [1] | [2] | [3] | [4] | [5] | [6] | [7]

CNC(=S)S
inactive: [1] | [2] | [3] | [4] | [6] | [7]

Oc1ccccc1-c1ccccc1
inactive: [1] | [2] | [3] | [4] | [6] | [7]

CC1COC(Cn2cncn2)(c2ccc(Oc3ccc(Cl)cc3)cc2Cl)O1 (centres undefined)
inactive: [1] | [2] | [3] | [4] | [5] | [6] | [7]

Cc1cc(Cl)ccc1OCC(=O)O
inactive: [1] | [2] | [3] | [4] | [6] | [7]

COC(=O)C(C)Oc1ccc(Oc2ccc(Cl)cc2Cl)cc1 (centres undefined)
inactive: [2] | [3] | [4] | [6] | [7]

Cc1ccc(-c2c(Cl)nc(C#N)n2S(=O)(=O)N(C)C)cc1
active: [1] 10.5 µM | [7] 100 µM
inactive: [2] | [3] | [4] | [6]

COC(=O)C=C(C)OP(=O)(OC)OC
inactive: [1] | [2] | [3] | [4] | [6] | [7]

COc1nc(NC(C)C)nc(NC(C)C)n1
inactive: [1] | [2] | [3] | [4] | [6] | [7]

COP(N)(=O)SC (centres undefined)
inactive: [1] | [2] | [3] | [4] | [5] | [6] | [7]

OC(c1ccc(Cl)cc1)(c1cncnc1)c1ccccc1Cl (centres undefined)
inactive: [1] | [2] | [3] | [4] | [5] | [6] | [7]

COC(=O)c1ccccc1C(=O)OC
inactive: [1] | [2] | [3] | [4] | [5] | [6] | [7]

CCOP(=S)(OCC)SCn1c(=O)oc2cc(Cl)ccc21
inactive: [1] | [2] | [3] | [4] | [8] | [6] | [7]

CC(C)Oc1cc(-n2nc(C(C)(C)C)oc2=O)c(Cl)cc1Cl
inactive: [1] | [2] | [3] | [4] | [6] | [7]

CCCCNC(=O)OCC#CI
inactive: [3] | [4] | [7]
active: [2] 100 µM and 129 µM | [6] 47.8 µM and 60.6 µM

CCOc1cc(Oc2ccc(C(F)(F)F)cc2Cl)ccc1[N+](=O)[O-]
inactive: [1] | [2] | [3] | [4] | [5] | [6] | [7]

COC(=O)N(OC)c1ccccc1COc1ccn(-c2ccc(Cl)cc2)n1
inactive: [1] | [2] | [3] | [4] | [6]
active: [7] 0.0634 µM

CCNc1nc(Cl)nc(NC(C)C)n1
inactive: [1] | [2] | [3] | [4] | [8] | [6] | [7]

CC(C)(C)c1ccc(CSc2cnn(C(C)(C)C)c(=O)c2Cl)cc1
active: [1] 0.00406 µM
inactive: [2] | [3] | [4] | [5] | [6] | [7]

COP(=S)(OC)Oc1nc(Cl)c(Cl)cc1Cl
inactive: [1] | [2] | [3] | [4] | [6] | [7]

CCOC(=O)C(Cl)Cc1cc(-n2nc(C)n(C(F)F)c2=O)c(F)cc1Cl (centres undefined)
inactive: [1] | [2] | [3] | [4] | [6] | [7]

CN(C)C(=S)SSC(=S)N(C)C
inactive: [2] | [3] | [4] | [6] | [7]
active: [1] 2.06 µM

CCNc1nc(Cl)nc(NCC)n1
inactive: [1] | [2] | [3] | [4] | [6] | [7]

COc1nc(C)nc(NC(=O)NS(=O)(=O)c2ccccc2Cl)n1
inactive: [2] | [3] | [4] | [8] | [6] | [7]

CCCCOC(=O)c1ccccc1C(=O)OCCCC
inactive: [1] | [2] | [3] | [4] | [6] | [7]

COc1cnc(OC)n2nc(NS(=O)(=O)c3c(OCC(F)F)cccc3C(F)(F)F)nc12
inactive: [1] | [2] | [3] | [4] | [6] | [7]

C=CCC1=C(C)C(OC(=O)C2C(C=C(C)C)C2(C)C)CC1=O (centres undefined)
inactive: [1] | [2] | [3] | [4] | [6]
active: [7] 100 µM
